HP1b chromo inh = inhibitors of HP1-beta chromodomain binding to methylated histone tails | P83916 | AlphaScreen HP1-beta / biotin-H3K9me3 peptide binding | Potency, µM (highest dose often 114 µM), hits mostly inhibitors | 390,000 tested, 0.56% active | AID 540317; note: nearly all actives have a fitted effect of over 70% in size
Target sequence (P83916 whole entry, looked up): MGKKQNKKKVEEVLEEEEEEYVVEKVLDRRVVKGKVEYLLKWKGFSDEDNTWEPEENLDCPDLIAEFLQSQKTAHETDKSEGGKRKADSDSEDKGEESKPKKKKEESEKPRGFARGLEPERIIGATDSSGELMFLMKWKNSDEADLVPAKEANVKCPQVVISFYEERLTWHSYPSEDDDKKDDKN
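HP1-beta protein (50 nM final) preincubated 30 min at room temperature with biotinylated H3(1-18)K9me3 peptide (50 nM) in PBS pH 7.4, 0.01% Tween-20, then compound added for 30 min. AlphaScreen streptavidin donor/nickel chelate acceptor beads (10 ug/mL final), 30 min dark, luminescence read.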
JMJD2A Tudor inh = inhibitors of human JMJD2A Tudor domain; 390,000 tested, 4.4% active; AID 504339; AlphaScreen JMJD2A-Tudor / H3K4me3 peptide binding; Potency, µM (top dose mostly 114 µM), usual class: inhibitors; note: nearly all actives have a fitted effect of over 50% in size
PLK1 PBD block = inhibitors of human PLK1 polo-box domain binding | P53350 | Plk1 PBD binding of FITC phosphopeptide, fluorescence polarization | Potency, µM, actives largely listed as inhibitors | 360,000 tested, 2.8% active | AID 720504; note: series mostly up to about 57 µM; nearly all actives have a fitted effect of over 65% in size
BAZ2B inh = inhibitors of human BAZ2B bromodomain; AlphaScreen BAZ2B-H3K14Ac peptide displacement; Q9UIF8; 360,000 tested, 4.4% active; Potency, µM (highest dose often 114 µM), actives largely listed as inhibitors; note: nearly all actives have a fitted effect of over 60% in size
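AlphaScreen luminescence quantifies BAZ2B engagement of H3K14Ac peptide; the protein and biotinylated peptide are both at 50 nM final, buffer PBS pH 7.4 with 0.01% Tween-20, all steps at room temperature.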
G9a inh-1 = inhibitors of human histone lysine methyltransferase G9a | Potency, µM (doses to about 102 µM), hits mostly inhibitors | Q96KQ7 | 350,000 tested, 8.8% active | AID 504332 | G9a H3K9 monomethylation, AlphaScreen, 2 h; note: nearly all actives have a fitted effect of over 75% in size
Target sequence (Q96KQ7 913-1193 limits assumed): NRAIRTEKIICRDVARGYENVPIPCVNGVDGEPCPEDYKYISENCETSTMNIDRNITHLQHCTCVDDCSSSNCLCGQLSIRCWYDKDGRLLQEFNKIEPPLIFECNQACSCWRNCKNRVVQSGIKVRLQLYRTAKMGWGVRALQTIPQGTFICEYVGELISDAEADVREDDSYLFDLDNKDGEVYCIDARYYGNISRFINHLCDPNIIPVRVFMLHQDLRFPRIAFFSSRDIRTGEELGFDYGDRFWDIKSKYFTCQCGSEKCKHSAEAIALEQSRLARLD
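AlphaScreen detection with an anti-monomethyl H3K9 antibody quantified product after a 2 h room-temperature reaction containing 500 nM biotinylated H3K9 peptide, 20 µM SAM and 20 nM enzyme, which had been preincubated 15 min with compound.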
Sfp PPTase inh = blocks B. subtilis Sfp PPTase activity; Biochemical Sfp PPTase activity, qHTS; Potency, µM, hits mostly inhibitors; 310,000 tested, 3.5% active; AID 1490;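 note: the enzyme is Sfp with the accession as filed and its product quenches rhodamine fluorescence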
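Step 1, compound plus 15 nM Sfp-PPTase, 15 min, room temperature. Step 2, add rhodamine-CoA (5 uM) and BHQ-2-YbbR (12.5 uM). Step 3, read 525/598 nm fluorescence at 0 and 30 min.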
G9a inh-2 = inhibits human G9a histone lysine methyltransferase, hit confirmation. 370 tested, 89% active. G9a H3K9 monomethylation, AlphaScreen, 2 h. Potency, µM, hits mostly inhibitors. AID 588344. shares compounds with JMJD2A Tudor inh; note: nearly all actives have a fitted effect of over 65% in size
RGS4 inh = confirmation of human RGS4 inhibitors. 25 tested, 80% active. RGS4 GAP activity, Transcreener GDP fluorescence polarization. shares compounds with JMJD2A Tudor inh. Potency, µM, usual class: inhibitors
Target sequence (P49798 whole entry, looked up): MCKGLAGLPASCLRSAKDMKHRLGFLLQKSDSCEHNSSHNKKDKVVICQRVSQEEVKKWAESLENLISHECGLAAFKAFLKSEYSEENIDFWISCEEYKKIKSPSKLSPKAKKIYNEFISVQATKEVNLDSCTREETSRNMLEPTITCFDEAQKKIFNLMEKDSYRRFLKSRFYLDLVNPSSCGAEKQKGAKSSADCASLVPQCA
Numbers stand for hits; - = inactive; ? = inconclusive; . = no result given; [ ] = another dose, or the depositor's remark. Sampled rows, rich in hits. Any-hit rate of the full collection: about 12%. Calls come from the whole dose curve; as a rule, active = well fitted curve in the direction sought with a large enough effect; inconclusive = small, poorly fitted or top-dose-only effect, or another doubt; inactive = no such curve, though single readings can be large; an effect the other way counts as inactive or inconclusive.

SMILES | HP1b chromo inh | JMJD2A Tudor inh | PLK1 PBD block | BAZ2B inh | G9a inh-1 | Sfp PPTase inh | G9a inh-2 | others
CC(C)(C)C1=Nn2c(nnc2-c2ccccn2)SC1 | ? | 7.9µM | - | 20µM | ? | 56µM | 1.8
COc1ccc(C)cc1S(=O)(=O)N1CCN(C)CC1c1ccccc1 (stereo unspecified) | - | - | - | - | ? | . | .
COc1ccccc1-c1cc(C(=O)Nc2cccnc2Cl)no1 | - | - | - | - | - | - | .
CCS(=O)(=O)N1CCN(Cc2ccccc2OC)CC1 | ? | 3.2µM | - | 22µM | 2.5µM | 28µM | ?
O=C(NNS(=O)(=O)c1ccc([N+](=O)[O-])cc1)c1cnn(-c2ccccc2)c1-n1cccc1 | - | - | - | - | ? | - | .
CCN(CC)c1ccc(NC(=O)c2cc(OC)cc(OC)c2)c(C)c1 | - | ? | - | 40µM | 2.5µM | - | 3.2
Cc1ccccc1N1C(=O)c2cc(S(N)(=O)=O)c(Cl)cc2N[C@H]1C | . | . | . | . | ? | - | .
CCOc1ccc(N2CC(C(=O)NCC(=O)Nc3ccc(F)c(F)c3F)CC2=O)cc1 (stereo unspecified) | - | - | - | - | -[12.7 µM] | . | .
CCOC(=O)N1CCc2c(sc(NCc3ccc(OC)c(Br)c3)c2C(=O)Nc2cc(OC)ccc2OC)C1 | ? | ? | . | - | 1.6µM | . | 1.8
CCc1cccc(C)c1NC(=O)C(CC)Sc1nc2ccncc2[nH]1 (stereo unspecified) | - | - | . | - | - | . | .
COc1ccc(N2CCN(C3CCCN(C(=O)CCN4CCCCO4)C3)CC2)cc1 (stereo unspecified) | - | - | - | - | -[12.7 µM] | - | .
CCOC(=O)N1CCc2c(sc(NCc3cccc(F)c3)c2C(=O)Nc2ccc(OCC)cc2)C1 | - | ? | . | ? | 2µM | . | 3.6
CCn1cnc2cc(NCc3cccc(OC)c3O)ccc21 | - | - | - | ? | ? | - | 0.28
Cc1ccc(-n2nc3ccc(N)cc3n2)cc1 | - | - | - | - | ? | - | 0.25
CCOc1c(Cl)cc(CNc2ccc(N3CCCC3)cc2)cc1OC | 45µM | 14µM | ? | 20µM | 2.8µM | 79µM | 6.3
O=C(O)CCCN1C(=O)C2C3CC(C2C1=O)C1C(c2ccccc2)c2sc(=O)[nH]c2SC31 (stereo unspecified) | - | - | - | . | ? | ? | .
O=C1[C@H]2[C@@H](/C=C/c3ccccc3)N3C(=O)CN(Cc4ccccn4)C(=O)[C@@]3(Cc3ccccc3)[C@H]2C(=O)N1c1ccccc1 | - | - | - | - | - | - | .
COc1ccc(-n2nc3cc(C)c(N)cc3n2)cc1Cl | - | 56µM | - | 79µM | 0.71µM | 79µM | 0.5
Cc1cccc(OCC(=O)N(C)CCc2ccccn2)c1 | ? | ? | - | 35µM | ? | - | 10
CCN(CC)c1ccc(NC(=O)c2cnn3c(C(F)F)cc(-c4ccccc4)nc23)cc1 | ? | 8.9µM | . | 2.5µM | 2µM | . | 4.6
CN(C)C1=NC[C@H](Cc2ccccc2)N1CCCC1CCCC1 | - | - | - | ? | ? | . | 2.8
CCN(CC)c1ccc(NC(=O)Nc2ccc(C(C)=O)cc2)cc1 | - | - | - | - | 1.4µM | - | 0.32
Cc1ccccc1OCc1ccc(-c2nc(C#N)c(N3CCN(c4ccccc4)CC3)o2)o1 | - | - | . | ? | ? | . | ?
CCOc1ccc(NC(=O)CN2CCN(CC(=O)c3ccc(OCC)cc3)CC2)cc1 | - | ? | - | - | 2.8µM | - | 5.6
Cc1oc(-c2ccccc2)nc1CNS(=O)(=O)c1ccc(Cl)cc1 | - | - | . | - | - | . | .
SMILES | HP1b chromo inh | JMJD2A Tudor inh | PLK1 PBD block | BAZ2B inh | G9a inh-1 | Sfp PPTase inh | G9a inh-2 | others
CCOc1ccc(NC(=O)c2c(NCc3cccnc3)sc3c2CCC(C)C3)cc1 (stereo unspecified) | - | 16µM | . | ? | 2.2µM | . | 1.3
CCN(CC)CCN1C(=O)c2ccccc2NC1c1ccc(OC)c(COc2ccc(NC(C)=O)cc2)c1 (stereo unspecified) | - | - | . | . | . | . | .
O=C(Nc1nc(-c2ccccn2)cs1)c1cccc(-n2cnnn2)c1 | - | 79µM | - | 50µM | - | ? | . | RGS4 inh=?
COc1ccc(S(=O)(=O)N2CCOCC2)cc1NC(=O)CCc1nc2ccccc2c(=O)[nH]1 | - | - | - | - | ? | - | .
O=C(NNC(=S)NCc1ccccc1)c1cccc([N+](=O)[O-])c1 | - | - | - | - | - | - | .
COC(=O)c1ccccc1S(=O)(=O)N1CCC(C(=O)N(C)CCOc2ccccc2)CC1 | - | - | - | - | ? | . | .
COC(=O)C1=C(C)[C@@H](O)[C@@H](C)[C@H](c2c(OC)c(OC)c(C)c(OC)c2OC)O1 | . | . | . | . | . | - | .
NCC(O)CN1CCN(Cc2ccccc2)CC1 (stereo unspecified) | - | - | - | - | ? | - | .
Cc1cc(NC(=O)n2ncc3c(C)cccc32)ccc1Br | - | - | . | - | ? | . | .
CN(C)c1ccc(C(c2nnnn2CCOC(=O)Nc2ccc(Cl)cc2)N2CCOCC2)cc1 (stereo unspecified) | ? | ? | - | 45µM | ? | - | 18
Cc1cc2nn(-c3ccc(F)cc3)nc2cc1N | - | - | - | - | 1µM | ? | 0.56
Cc1ccc(-c2nc3cccc(C)n3c2Nc2ccc(F)cc2)o1 | ? | 56µM | . | . | . | . | . | RGS4 inh=19
O=C(O)CCC(=O)N1CCCC1C(=O)O (stereo unspecified) | . | . | . | . | - | . | .
CCN(CC)C(=O)C1CCN(Cc2cccc(OCc3ccccc3)c2)CC1 | 56µM | 50µM | - | 35µM | 2.8µM | - | 28
Cc1cc(C)cc(C(=O)Nc2ccc(N3CCCC3)cc2)c1 | - | ? | - | ? | - | 50µM | 0.71
O=C(c1ccc([N+](=O)[O-])cc1)N1CCSC1c1ccc(Cl)cc1 (stereo unspecified) | - | - | - | - | ? | - | .
Cc1cn2c(=O)cc(COc3cccc(NC(=O)c4ccc(C(C)(C)C)cc4)c3)nc2s1 | - | - | . | - | 0.79µM | . | ?
CCOC(=O)N1CCc2c(sc(NCc3sccc3C)c2C(=O)Nc2cc(OC)ccc2OC)C1 | ? | 11µM | . | ? | 2.8µM | . | 5.8
CC(C)C(=O)Nc1ccc(N2CCCC2)cc1 | - | ? | - | - | ? | 79µM | 1
COc1ccc(NC(C)c2cc(Cl)ccc2O)cc1 (stereo unspecified) | 71µM | -[11.4 µM] | - | 32µM | ? | - | ?
S=C(Nc1ccccc1)N1CCC(C2CCN(C(=S)Nc3ccccc3)CC2)CC1 | - | - | - | - | . | - | .
COc1ccc(NC(=O)N2CCOc3ccc(Cl)cc32)cc1 | - | - | . | ? | - | . | .
CC1CN(Cc2c(O)ccc3c2oc(=O)c2ccccc23)CC(C)O1 (stereo unspecified) | ? | 10µM | - | 4µM | 0.45µM | 79µM | 0.28

Screens: PubChem, National Center for Advancing Translational Sciences (NCATS)
